From PubChem BioAssay (NCATS) come the findings set out here.

SMILES strings stand for the structures. Records with an inconclusive call do not appear. Active and inactive are the calls of the source. The call rests on the fitted dose curve; in most records, active means well fitted curve in the direction sought with a large enough effect; inconclusive means small, poorly fitted or top-dose-only effect, or another doubt; inactive means no such curve, though single readings can be large; an effect the other way counts as inactive or inconclusive. Peptide text beside a SMILES is read from it.

Test [1] in a line: Quantitative High-Throughput drug screen in 47 multiple myeloma cell lines against the NCATS MIPE library collection: Karpas620_DSMZ cell viability assay (AID 1918959). Further: nearly all actives have a fitted effect of over 30% in size. In short, it runs like this: (§1)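 Primary qHTS used for cherry-picking: cells at 500/well, library compounds for 48 h (37C, 5% CO2), luminescent ATP assay.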
Test [2] in a line: Quantitative High-Throughput drug screen in 47 multiple myeloma cell lines against the NCATS MIPE library collection: KMM1_JCRB cell viability assay (AID 1918960). Further: nearly all actives have a fitted effect of over 30% in size. An outline of the steps:
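ATP readout (CellTiter-Glo), 48 h drug incubation, 37 °C/5% CO2, 500 cells per well; normalisation to DMSO (100%) and media-only (0%) controls.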

Test [3] can be described thus: Quantitative High-Throughput drug screen in 47 multiple myeloma cell lines against the NCATS MIPE library collection: JIM3_ECACC cell viability assay (AID 1918963; further: nearly all actives have a fitted effect of over 35% in size). An outline of the steps: as §1
The nature of test [4]: Quantitative High-Throughput drug screen in 47 multiple myeloma cell lines against the NCATS MIPE library collection: JIM1_ECACC cell viability assay (AID 1918964). In short, it runs like this: (§2)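 Luminescent ATP measurement with CellTiter-Glo gives viability, scaled between DMSO-only wells (100%) and media-only wells (0%). Cells, 500 per well, faced library compounds for 48 hours at 37C.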

The nature of test [5]: Quantitative High-Throughput drug screen in 47 multiple myeloma cell lines against the NCATS MIPE library collection: JJN3_DSMZ cell viability assay (AID 1918966; further: nearly all actives have a fitted effect of over 50% in size). In short, it runs like this:
as §2

A short description of test [6]: Quantitative High-Throughput drug screen in 47 multiple myeloma cell lines against the NCATS MIPE library collection: H1112_PLB cell viability assay (AID 1918967; further: nearly all actives have a fitted effect of over 30% in size). An outline of the steps: as §2
A short description of test [7]: Quantitative High-Throughput drug screen in 47 multiple myeloma cell lines against the NCATS MIPE library collection: Karpas25_ECACC cell viability assay (AID 1918968; further: nearly all actives have a fitted effect of over 35% in size). An outline of the steps:
as §2

Test [8] is described as follows: Quantitative High-Throughput drug screen in 47 multiple myeloma cell lines against the NCATS MIPE library collection: INA6_PLB cell viability assay (AID 1918965; further: nearly all actives have a fitted effect of over 55% in size). In short, it runs like this:
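We plated 500 myeloma cells per well, pinned in MIPE 4.0 compounds, and incubated for 48 hours at 37C. ATP was then quantified with CellTiter-Glo, with DMSO and media-only wells defining 100% and 0%.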
Potency means the concentration at half of the fitted maximal effect.

Consider `Cc1c(C(=O)NN2CCCCC2)nn(-c2ccc(Cl)cc2Cl)c1-c1ccc(Cl)cc1`, for which the Potency in test [1] was 20.9 µM (active); in test [2], 23.5 µM (active); in test [3], 23.5 µM (active); in test [4], 11.8 µM (active); in test [5], 20.9 µM (active); in test [6], 23.5 µM (active). For the same compound, the Potency in test [7] was 23.5 µM (active).
`Nc1ccc(S(N)(=O)=O)cc1`: the Potency entry in test [1], in test [2], in test [3], in test [8], in test [5] and in test [6] was “inactive” in each case. Also, the Potency result in test [7] is “inactive”.
`Clc1ccc2c(N3CCN(CCCN4CCN(c5ccnc6cc(Cl)ccc56)CC4)CC3)ccnc2c1`: the Potency result in test [1], in test [2], in test [3], in test [8], in test [5] and in test [6] was “inactive” in each case. Also, the Potency result in test [7] is “inactive”.
As to `COC(=O)[C@H](Cc1ccccc1)NC(=O)[C@@H](N)CC(=O)O` (H-Asp-Phe-OMe), the Potency result in test [1], in test [2], in test [3], in test [4], in test [8] and in test [6] was “inactive” throughout. For the same compound, the Potency result in test [7] is “inactive”.
On to `CS(=O)(=O)OCCCCOS(C)(=O)=O`, for which the Potency entry in test [1], in test [2], in test [3], in test [8], in test [6] and in test [7] was “inactive” throughout.
As to `COC1=C(OC)C(=O)C(CCCCCCCCCCO)=C(C)C1=O`, the Potency in test [1] is 11.8 µM (active); in test [2] it was 18.7 µM (active); in test [3], 18.7 µM (active); in test [8], 18.7 µM (active); in test [5], 18.7 µM (active); in test [7] it was 13.2 µM (active).
Consider `N=C(N)c1ccc2cc(OC(=O)c3ccc(N=C(N)N)cc3)ccc2c1`, for which the Potency result in test [1], in test [2], in test [3], in test [4] and in test [6] was “inactive” in each case. For the same compound, the Potency in test [7] was 9.35 µM (active).
In the case of `CCCS(=O)c1ccc2nc(NC(=O)OC)[nH]c2c1` (centres undefined), the Potency entry in test [1], in test [2] and in test [4] was “inactive” each time. The Potency in test [5] is 11.8 µM (active).
For the compound `O=c1c(O)c(-c2cc(O)c(O)c(O)c2)oc2cc(O)cc(O)c12`, the Potency entry in test [1], in test [2], in test [3] and in test [6] was “inactive” in each case. For the same compound, the Potency in test [5] was 20.9 µM (active).
Take `CCC(C)(Oc1ccc(C2(c3ccc(OC(C)(CC)C(=O)O)cc3)CCCCC2)cc1)C(=O)O` (centres undefined): the Potency entry in test [1], in test [2], in test [3] and in test [6] was “inactive” throughout. Further, the Potency in test [7] is 13.2 µM (active).
Consider `O=P(O)(O)C(O)(Cn1ccnc1)P(=O)(O)O`, for which the Potency entry in test [1], in test [2], in test [3] and in test [6] was “inactive” in each case.
In the case of `Clc1ccc(C(Cn2ccnc2)OCc2ccc(Sc3ccccc3)cc2)c(Cl)c1` (centres undefined), the Potency is 18.7 µM (active) in test [1]; 20.9 µM (active) in test [2]; 20.9 µM (active) in test [4]; 26.4 µM (active) in test [8]; 18.7 µM (active) in test [7].
As for `Oc1ccc(-c2nc(-c3ccc(F)cc3)c(-c3ccncc3)[nH]2)cc1`, the Potency result in test [1] and in test [2] was “inactive” in each case. In addition, the Potency in test [3] is 14.8 µM (active); in test [8], 14.8 µM (active); in test [5] it was 9.35 µM (active); in test [6], 8.33 µM (active); in test [7], 7.43 µM (active).
As for `COc1ccc(C2(C#N)CCC(C(=O)O)CC2)cc1OC1CCCC1` (centres undefined), the Potency entry in test [1], in test [2], in test [3] and in test [5] was “inactive” in each case. Besides, the figures for the Potency in test [8] and in test [7] were 18.7 µM (active) and 23.5 µM (active), respectively.
On to `O=C(O)c1cccnc1Nc1cccc(C(F)(F)F)c1`, for which the Potency result in test [1], in test [2], in test [3], in test [8] and in test [6] was “inactive” in each case.
`Cc1cccc(C#Cc2ccccc2)n1`: the Potency result in test [1], in test [2], in test [3], in test [6] and in test [7] was “inactive” in each case. Also, in test [8], the Potency was 13.2 µM (active).
With `Nc1cccc2c1CN(C1CCC(=O)NC1=O)C2=O` (centres undefined), the Potency entry in test [1], in test [2], in test [3] and in test [6] was “inactive” throughout. For the same compound, the results for the Potency in test [5] and in test [7] were 1.71 µM (active) and 4.81 µM (active), respectively.
On to `C[C@@H](N)C1CCC(C(=O)Nc2ccncc2)CC1` (some centres undefined), for which the Potency entry in test [1], in test [2] and in test [5] was “inactive” throughout. The Potency in test [8] is 18.7 µM (active); in test [6] it was 14.8 µM (active); in test [7], 26.4 µM (active).
Take `CCOC(=O)c1c(C)n(C)c2ccc(O)cc12`: the Potency result in test [1], in test [2], in test [3], in test [6] and in test [7] was “inactive” each time.
On to `Cc1c(OCC(F)(F)F)ccnc1CS(=O)c1nc2ccccc2[nH]1` (centres undefined), for which, in test [1], the Potency result is “inactive”. Further, the Potency was 20.9 µM (active) in test [2], 16.6 µM (active) in test [3], 2.64 µM (active) in test [5] and 20.9 µM (active) in test [6].
Turning to `C[C@@H](c1ncncc1F)[C@](O)(Cn1cncn1)c1ccc(F)cc1F`, the Potency entry in test [1], in test [2], in test [3], in test [4], in test [8] and in test [7] was “inactive” throughout.
As for `CCN(CCO)CCCC(C)Nc1ccnc2cc(Cl)ccc12` (centres undefined), the Potency entry in test [1], in test [2], in test [3], in test [4], in test [5] and in test [6] was “inactive” in each case.
On to `O=C(NCCO[N+](=O)[O-])c1cccnc1`, for which the Potency result in test [1], in test [2], in test [3], in test [4], in test [5] and in test [6] was “inactive” each time.
Turning to `NNc1nncc2ccccc12`, the Potency entry in test [1], in test [2], in test [3] and in test [6] was “inactive” in each case.
As for `CN(c1nccc(=O)[nH]1)C1CCN(c2nc3ccccc3n2Cc2ccc(F)cc2)CC1`, the Potency result in test [1] and in test [2] was “inactive” each time. The Potency in test [8] was 23.5 µM (active); in test [6], 23.5 µM (active); in test [7] it was 11.8 µM (active).
With `O=C1c2c(O)cc(O)cc2OC(c2ccc(O)c(O)c2)C1O` (centres undefined), the Potency entry in test [1], in test [2], in test [3], in test [4], in test [8] and in test [6] was “inactive” each time. Also, in test [7], the Potency entry was “inactive”.
